Reference: PubChem BioAssay AID1159580 (chemical genetic matrix, 2015)
Several values for one entry are separate records, joined by “and”; a condition that tells them apart may be missing. Identical values can stand only once. Among all 5,500 compounds or so, about 2,000 (36%) were called active. Another 18% or so got no clear call; they are omitted. Rule as the data show it: active = normalized growth mostly below about 0.91 (no sharp cut-off); inconclusive = no clear call, values can overlap the other calls; inactive = mostly above about 0.92. The list shows a part of the results.

Assay: chemical genetic growth profiling, strain panel (AID 1159580);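 also: tested at 20 µM; growth read once vehicle control cultures reached saturation at 30 °C; 1 = growth at the plate median or of vehicle wells; lower values mean less growth of the strain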
Details: S. cerevisiae deletion strains, growth OD

Measured: normalized growth

CC(C)=CCCC1(C)C=Cc2c(O)c3c(c(CC=C(C)C)c2O1)OC12C(=CC4CC1C(C)(C)OC2(C/C=C(/C)C(=O)O)C4=O)C3=O (configuration not stated)
active: locus YAL013W, strain DEP1, stronger effect = lower value 0.887 | locus YAL026C, strain drs2, stronger effect = lower value 0.895 | locus YAL030W, strain snc1, stronger effect = lower value 0.925 | locus YBL061C, strain skt5, stronger effect = lower value 0.87 | locus YBR009C, strain hhf1, stronger effect = lower value 0.803 | locus YBR023C, strain chs3, stronger effect = lower value 0.84 | locus YBR231C, strain swc5, stronger effect = lower value 0.559 | locus YBR279W, strain paf1, stronger effect = lower value 0.815 | locus YCL011C, strain gbp2, stronger effect = lower value 0.835 | locus YCL016C, strain dcc1, stronger effect = lower value 0.853 | locus YCL061C, strain MRC1, stronger effect = lower value 0.907 | locus YDL035C, strain GPR1, stronger effect = lower value 0.736 | locus YDL074C, strain BRE1, stronger effect = lower value 0.691 | locus YDL192W, strain arf1, stronger effect = lower value 0.901 | locus YDR069C, strain doa4, stronger effect = lower value 0.821 | locus YDR137W, strain rgp1, stronger effect = lower value 0.713 | locus YDR162C, strain NBP2, stronger effect = lower value 0.296 | locus YDR297W, strain sur2, stronger effect = lower value 0.889 | locus YDR318W, strain mcm21, stronger effect = lower value 0.879 | locus YDR335W, strain msn5, stronger effect = lower value 0.902 | locus YDR388W, stronger effect = lower value 0.897 | locus YDR392W, strain spt3, stronger effect = lower value 0.223 | locus YDR502C, strain sam2, stronger effect = lower value 0.849 | locus YEL003W, strain gim4, stronger effect = lower value 0.863 | locus YEL061C, strain CIN8, stronger effect = lower value 0.881 | locus YER015W, strain faa2, stronger effect = lower value 0.785 | locus YER155C, strain BEM2 (second series), stronger effect = lower value 0.758 | locus YER155C, strain BEM2, stronger effect = lower value 0.83 | locus YER167W, strain BCK2, stronger effect = lower value 0.874 | locus YFR010W, strain ubp6, stronger effect = lower value 0.891 | locus YGL086W, strain mad1, stronger effect = lower value 0.892 | locus YGL173C, strain kem1, stronger effect = lower value 0.82 | locus YGL248W, strain PDE1, stronger effect = lower value 0.791 | locus YGL253W, strain hxk2, stronger effect = lower value 0.877 | locus YGR135W, strain pre9, stronger effect = lower value 0.885 | locus YGR229C, strain SMI1, stronger effect = lower value 0.244 | locus YHR013C, strain ard1, stronger effect = lower value 0.605 | locus YHR027C, strain rpn1, stronger effect = lower value 0.894 | locus YHR129C, strain ARP1, stronger effect = lower value 0.808 | locus YHR142W, strain chs7, stronger effect = lower value 0.818 | locus YHR200W, strain rpn10, stronger effect = lower value 0.914 | locus YIL066C, strain RNR3, stronger effect = lower value 0.606 | locus YIL125W, strain kgd1, stronger effect = lower value 0.927 | locus YJL095W, strain BCK1 (second series), stronger effect = lower value 0.871 | locus YJL095W, strain BCK1, stronger effect = lower value 0.732 and 0.878 | locus YJL129C, strain trk1, stronger effect = lower value 0.653 | locus YJL164C, strain tpk1, stronger effect = lower value 0.758 | locus YJL166W, strain qcr8, stronger effect = lower value 0.77 | locus YJL187C, strain SWE1 (second series), stronger effect = lower value 0.838
inactive: locus YAL021C, strain ccr4, stronger effect = lower value 0.954 | locus YBR021W, strain FUR4, stronger effect = lower value 0.99 | locus YBR171W, strain sec66, stronger effect = lower value 0.979 | locus YBR229C, strain ROT2, stronger effect = lower value 0.988 | locus YCL029C, strain bik1, stronger effect = lower value 0.987 | locus YCL069W, strain vba3, stronger effect = lower value 0.945 | locus YCR088W, strain abp1, stronger effect = lower value 0.943 | locus YDL005C, strain med2, stronger effect = lower value 0.959 | locus YDL040C, strain nat1, stronger effect = lower value 0.959 | locus YDL101C, strain DUN1, stronger effect = lower value 0.894 | locus YDL185W, strain tfp1, stronger effect = lower value 0.986 | locus YDR001C, strain nth1, stronger effect = lower value 0.952 | locus YDR101C, strain arx1, stronger effect = lower value 0.93 | locus YDR150W, strain NUM1, stronger effect = lower value 0.932 | locus YDR159W, strain sac3, stronger effect = lower value 0.957 | locus YDR195W, strain ref2 1.11 | locus YDR334W, strain swr1, stronger effect = lower value 0.916 | locus YEL037C, strain rad23, stronger effect = lower value 0.967 | locus YEL061C, strain CIN8 (second series), stronger effect = lower value 0.935 | locus YER016W, strain bim1, stronger effect = lower value 0.967 | locus YER110C, stronger effect = lower value 0.98 | locus YER111C, strain swi4, stronger effect = lower value 0.977 | locus YGL078C, strain dbp3, stronger effect = lower value 0.965 | locus YGL167C, strain pmr1, stronger effect = lower value 0.915 | locus YGL227W, strain vid30, stronger effect = lower value 0.985 | locus YGL240W, strain doc1, stronger effect = lower value 0.966 | locus YGR252W, strain gcn5, stronger effect = lower value 0.882 | locus YHR079C, strain IRE1 (second series), stronger effect = lower value 0.98 | locus YHR079C, strain IRE1, stronger effect = lower value 0.89 | locus YHR094C, strain hxt1, stronger effect = lower value 0.983 | locus YIL073C, strain SPO22, stronger effect = lower value 0.796 | locus YIR030C, strain dcg1, stronger effect = lower value 0.967 | locus YJL092W, strain hpr5, stronger effect = lower value 0.946 | locus YJL115W, strain asf1, stronger effect = lower value 0.951 | locus YJL134W, strain LCB3, stronger effect = lower value 0.982 | locus YJL154C, strain vps35, stronger effect = lower value 0.983 | locus YJL168C, strain set2, stronger effect = lower value 0.98
0.85 (active) and 0.869 (inactive): locus YHR030C, strain SLT2, stronger effect = lower value
